# PubChem BioAssay (NCATS)
# Values joined by “and” are separate entries in the source; they are usually repeats but may differ in a detail not shown here. Equal entries are not always repeated. Records with an inconclusive call do not appear. A call without a number means that no potency is given here. Some compounds were tested as several samples or in several runs, with calls that do not always agree. Active and inactive are the calls of the source. Unless noted, calls come from the whole dose curve.
# How the values were obtained:
# [1] = target: Voltage-gated inwardly rectifying potassium channel KCNH2 (Homo sapiens) (UniProt Q12809); assay: qHTS Assay for Small Molecule Inhibitors of the Human hERG Channel Activity (AID 588834; active = well fitted curve in the direction sought with a large enough effect; an effect the other way counts as inactive or inconclusive;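 note: lower thallium flux fluorescence means stronger hERG block; nearly all actives have a fitted effect of over 50% in size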; note: potency is the fitted concentration of half-maximal effect); conditions: U2OS BacMam hERG, FluxOR thallium flux fluorescence; series mostly up to 46.1 µM
# Voltage-gated inwardly rectifying potassium channel KCNH2 (Homo sapiens), sequence (Q12809 whole entry, looked up): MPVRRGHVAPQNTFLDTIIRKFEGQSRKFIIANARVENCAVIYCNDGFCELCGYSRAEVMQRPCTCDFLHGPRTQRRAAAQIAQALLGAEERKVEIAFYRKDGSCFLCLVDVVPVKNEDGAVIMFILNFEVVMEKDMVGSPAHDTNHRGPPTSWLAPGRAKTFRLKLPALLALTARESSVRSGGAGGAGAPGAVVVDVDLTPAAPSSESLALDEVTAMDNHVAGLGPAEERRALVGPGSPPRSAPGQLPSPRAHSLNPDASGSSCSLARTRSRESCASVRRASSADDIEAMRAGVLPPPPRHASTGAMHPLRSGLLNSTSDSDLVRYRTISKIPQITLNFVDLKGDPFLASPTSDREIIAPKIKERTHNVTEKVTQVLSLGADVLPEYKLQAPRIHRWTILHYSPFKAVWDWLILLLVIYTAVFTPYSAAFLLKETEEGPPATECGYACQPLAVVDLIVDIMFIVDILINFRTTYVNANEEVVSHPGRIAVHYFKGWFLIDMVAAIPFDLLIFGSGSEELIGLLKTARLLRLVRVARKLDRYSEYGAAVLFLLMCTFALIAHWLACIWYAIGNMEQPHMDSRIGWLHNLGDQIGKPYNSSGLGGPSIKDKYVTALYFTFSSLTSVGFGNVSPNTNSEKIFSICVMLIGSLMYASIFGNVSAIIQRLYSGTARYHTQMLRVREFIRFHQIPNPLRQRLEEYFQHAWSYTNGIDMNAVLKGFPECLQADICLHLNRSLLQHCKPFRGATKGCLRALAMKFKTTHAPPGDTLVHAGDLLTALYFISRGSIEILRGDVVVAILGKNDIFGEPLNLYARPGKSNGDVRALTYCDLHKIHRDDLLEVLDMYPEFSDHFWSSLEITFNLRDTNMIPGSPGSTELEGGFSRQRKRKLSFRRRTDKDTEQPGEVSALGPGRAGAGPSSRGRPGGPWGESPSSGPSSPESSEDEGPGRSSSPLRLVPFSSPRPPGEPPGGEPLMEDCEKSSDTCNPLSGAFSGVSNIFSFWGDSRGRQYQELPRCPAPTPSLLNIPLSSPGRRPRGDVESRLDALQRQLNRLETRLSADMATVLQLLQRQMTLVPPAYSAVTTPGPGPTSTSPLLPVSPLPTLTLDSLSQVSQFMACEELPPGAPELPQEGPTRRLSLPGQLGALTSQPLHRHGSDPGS
# Outline: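 Blockade is seen as reduced FluxOR thallium-flux fluorescence in U2OS cells expressing hERG from a BacMam construct, in Opti-MEM with 2% FCS. Concentration-response data fitted to the Hill equation for AC50.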
# [2] = qHTS assay for small molecule agonists of retinoid X receptor alpha signaling (AID 588544); conditions: HEK293T RXRa-UAS-bla, beta-lactamase reporter, 18 h; 530 nm emission
# [3] = target: Retinoic acid receptor RXR-alpha (Homo sapiens) (UniProt P19793); assay: as above; conditions: HEK293T RXRa-UAS-bla, beta-lactamase reporter, 18 h; series mostly up to 76.7 µM
# Retinoic acid receptor RXR-alpha (Homo sapiens), sequence (P19793 whole entry, looked up): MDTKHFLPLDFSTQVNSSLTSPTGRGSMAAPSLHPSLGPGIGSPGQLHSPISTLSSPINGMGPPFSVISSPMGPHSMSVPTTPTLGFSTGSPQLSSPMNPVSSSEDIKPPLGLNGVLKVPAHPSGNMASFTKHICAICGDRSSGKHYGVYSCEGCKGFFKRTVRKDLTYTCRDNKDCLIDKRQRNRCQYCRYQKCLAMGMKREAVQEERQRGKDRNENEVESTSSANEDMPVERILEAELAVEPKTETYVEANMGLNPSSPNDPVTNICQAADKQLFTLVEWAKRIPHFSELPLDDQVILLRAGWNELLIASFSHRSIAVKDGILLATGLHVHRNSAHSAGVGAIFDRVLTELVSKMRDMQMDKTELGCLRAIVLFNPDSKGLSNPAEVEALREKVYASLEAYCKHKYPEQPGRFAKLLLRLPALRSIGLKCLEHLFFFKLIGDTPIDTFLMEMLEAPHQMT
# [4] = target: Thyroid hormone receptor beta (Homo sapiens) (UniProt P10828); assay: qHTS assay for small molecule agonists of thyroid hormone receptor beta signaling (AID 588545); conditions: TR-UAS-bla GripTite HEK 293, beta-lactamase ratio, agonist mode, 18 h, percent of T3 response, DMSO as zero; series mostly up to 76.7 µM
# Thyroid hormone receptor beta (Homo sapiens), sequence (P10828 whole entry, looked up): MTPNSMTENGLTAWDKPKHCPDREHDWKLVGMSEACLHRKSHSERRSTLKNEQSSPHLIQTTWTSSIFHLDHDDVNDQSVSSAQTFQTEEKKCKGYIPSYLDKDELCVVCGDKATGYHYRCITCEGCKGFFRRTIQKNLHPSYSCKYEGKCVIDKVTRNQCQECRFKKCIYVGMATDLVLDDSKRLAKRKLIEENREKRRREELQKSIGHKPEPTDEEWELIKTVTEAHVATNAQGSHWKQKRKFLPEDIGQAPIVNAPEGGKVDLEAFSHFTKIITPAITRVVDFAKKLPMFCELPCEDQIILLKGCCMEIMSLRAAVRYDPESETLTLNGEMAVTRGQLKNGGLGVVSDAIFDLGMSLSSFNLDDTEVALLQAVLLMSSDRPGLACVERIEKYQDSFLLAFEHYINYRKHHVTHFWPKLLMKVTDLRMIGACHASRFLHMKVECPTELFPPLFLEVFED
# Outline: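 Stimulation of a TR-driven beta-lactamase reporter was quantified in GripTite HEK 293 cells. Compound series ran for 18 hrs; curves were normalized to T3 and DMSO controls and fitted to yield EC50.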
# [5] = qHTS assay for small molecule antagonists of retinoid X receptor alpha signaling (AID 588546); conditions: HEK293T RXRa-UAS-bla, beta-lactamase ratio, antagonist mode; measured here: W530 green channel, cytotoxicity proxy;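 note: cells stimulated with 9-cis-retinoic acid as agonist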
# Outline: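 Beta-lactamase reporter inhibition, read as CCF4 fluorescence ratio (ex 405, em 460/530 nm) after 2 h at RT. HEK293T UAS-bla cells, 2500/well, were stimulated with 9-cis-RA at 500 or 100 nM final alongside test compound for 18 h at 37 C.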
# [6] = target: Thyroid hormone receptor beta (Homo sapiens) (UniProt P10828); assay: qHTS assay for small molecule antagonists of thyroid hormone receptor beta signaling (AID 588547; active = well fitted inhibition curve with a large enough effect in the signal ratio, with a control signal flat, not every such curve was filed as active; the % refers to the signal ratio;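 note: cells stimulated with 0.4 nM T3 agonist during compound exposure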); conditions: TR-UAS-bla HEK293, beta-lactamase ratio, antagonist mode, 18 h
# Outline: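 Inhibition of T3-driven (0.4nM final) beta-lactamase reporter activity was measured over 0.59 nM to 92 uM compound after 18 h at 37 C. The cells were GripTite HEK293 TR-UAS-bla in charcoal/dextran-stripped serum, with CCF4 ratio read-out and IC50 from Hill fits.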
# [7] = target: Luciferin 4-monooxygenase (Photinus pyralis) (UniProt P08659); assay: Biochemical firefly luciferase enzyme assay for NPC (AID 624030; active = well fitted curve in the direction sought with a large enough effect; an effect the other way counts as inactive or inconclusive;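 note: purified P. pyralis luciferase at 10 nM with luciferin and ATP substrate; nearly all actives have a fitted effect of over 70% in size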); conditions: purified P. pyralis luciferase, luminescence, 5 min; series mostly up to 58.6 µM
# Luciferin 4-monooxygenase (Photinus pyralis), sequence (P08659 whole entry, looked up): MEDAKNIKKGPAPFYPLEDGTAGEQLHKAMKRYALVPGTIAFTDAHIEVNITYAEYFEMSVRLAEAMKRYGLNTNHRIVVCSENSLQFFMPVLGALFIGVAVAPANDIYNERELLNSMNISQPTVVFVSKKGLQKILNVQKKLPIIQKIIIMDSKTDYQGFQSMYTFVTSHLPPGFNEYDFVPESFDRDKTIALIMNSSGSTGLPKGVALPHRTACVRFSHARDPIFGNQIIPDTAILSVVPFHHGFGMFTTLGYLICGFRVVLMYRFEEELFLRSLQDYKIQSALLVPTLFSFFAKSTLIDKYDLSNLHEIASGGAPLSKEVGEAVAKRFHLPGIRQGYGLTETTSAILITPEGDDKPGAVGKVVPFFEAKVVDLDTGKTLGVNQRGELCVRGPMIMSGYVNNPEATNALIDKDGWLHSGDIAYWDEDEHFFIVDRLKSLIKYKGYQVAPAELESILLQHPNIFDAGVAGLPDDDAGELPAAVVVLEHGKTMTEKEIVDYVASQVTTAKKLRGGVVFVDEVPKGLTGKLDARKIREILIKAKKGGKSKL
# Outline: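 Direct inhibition of firefly luciferase enzyme (10 nM final, 50 mM Tris Acetate) assessed by luminescence within 5 minutes. Percent activity scaled between DMSO and PTC124 positive control, with concentration-effect curves classified by fit quality and response.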
# [8] = target: Vitamin D3 receptor (Homo sapiens) (UniProt P11473); assay: qHTS assay for small molecule antagonists of vitamin D receptor signaling (AID 588541); conditions: HEK293T VDR-UAS-bla, beta-lactamase ratio, antagonist mode; series mostly up to 76.7 µM;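 note: receptor activated by calcitriol during compound treatment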
# Vitamin D3 receptor (Homo sapiens), sequence (P11473 whole entry, looked up): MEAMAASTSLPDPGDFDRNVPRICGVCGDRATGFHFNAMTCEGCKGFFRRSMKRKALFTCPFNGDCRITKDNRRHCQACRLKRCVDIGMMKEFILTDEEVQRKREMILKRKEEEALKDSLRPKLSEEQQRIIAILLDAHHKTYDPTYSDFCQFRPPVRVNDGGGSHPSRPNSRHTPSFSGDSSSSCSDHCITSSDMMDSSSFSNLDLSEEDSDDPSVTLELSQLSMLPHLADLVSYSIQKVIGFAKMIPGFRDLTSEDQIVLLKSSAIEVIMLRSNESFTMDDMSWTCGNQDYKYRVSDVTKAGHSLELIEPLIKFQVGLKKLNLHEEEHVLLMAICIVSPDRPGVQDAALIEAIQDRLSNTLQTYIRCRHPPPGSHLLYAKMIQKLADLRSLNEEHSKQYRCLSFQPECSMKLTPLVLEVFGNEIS
# Outline: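 Antagonist-mode beta-lactamase reporter assay: HEK293T VDR-UAS-bla cells were exposed to titrated compound alongside 1-alpha,25-dihydroxyvitamin D3 at 3 nM final for 16 h. Values were normalized to the 50 nM agonist control and DMSO basal, with IC50 and efficacy from Hill equation fits.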
# [9] = target: Vitamin D3 receptor (Homo sapiens) (UniProt P11473); assay: qHTS assay for small molecule agonists of vitamin D receptor signaling (AID 588543); conditions: HEK293T VDR-UAS-bla, beta-lactamase ratio, 16 h; series mostly up to 76.8 µM
# Outline: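 Measured: β-lactamase reporter activity (CCF4, 405 nm excitation, 460/530 nm emission) in HEK293T VDR-UAS-bla cells after 16 h compound exposure at 37 °C. Normalization against 50 nM 1α,25-dihydroxyvitamin D3 and DMSO; Hill-fit EC50.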
# [10] = S16 Schwann cell viability assay (CellTiter-Glo assay) (AID 624031; active = well fitted curve in the direction sought with a large enough effect; an effect the other way counts as inactive or inconclusive;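 note: cellular ATP luminescence as a viability measure; nearly all actives have a fitted effect of over 70% in size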); conditions: S16 rat Schwann cells viability, 24 h; series mostly up to 57.5 µM
# Outline: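 Luminescent ATP read-out (CellTiter-Glo) after 24 h compound exposure of native S16 rat Schwann cells at 37 °C. Signals were normalized between cell-free wells and DMSO-treated cells, set as 0% activity.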
smiles,measurement,setting,value
CC(=O)O[C@H]1C(=O)[C@@]2(C)C([C@H](OC(=O)c3ccccc3)[C@]3(O)C[C@H](OC(=O)[C@H](O)[C@@H](NC(=O)c4ccccc4)c4ccccc4)C(C)=C1C3(C)C)[C@]1(OC(C)=O)CO[C@@H]1C[C@@H]2O (stereo not given in full),Potency,[1],inactive
Nc1ccc(S(N)(=O)=O)cc1,max response,[2],-11.9%
same,outcome,[3],inactive
same,outcome,[4],inactive
same,max response,[5],-7.58%
same,activity change % (negative = inhibition),[6],-5.21% (inactive)
same,Potency,[7],inactive
CCc1nc(N)nc(N)c1-c1ccc(Cl)cc1,outcome,[8],inactive
same,outcome,[9],inactive
same,max response,[2],19.5% and 21%
same,outcome,[3],inactive
same,outcome,[4],inactive
same,max response,[5],8.81%
same,activity change % (negative = inhibition),[6],6.74% (inactive) and -7.45% (inactive)
same,Potency,[1],39.8 µM (active) and inactive
same,Potency,[7],inactive
Oc1ccc(-c2nc(-c3ccc(F)cc3)c(-c3ccncc3)[nH]2)cc1,Potency,[1],inactive
Cc1cccc(CN2CCN(C(c3ccccc3)c3ccc(Cl)cc3)CC2)c1 (stereo not given),Potency,[1],1.26 µM (active)
CC(=O)N1CCN(c2ccc(OC[C@H]3CO[C@](Cn4ccnc4)(c4ccc(Cl)cc4Cl)O3)cc2)CC1,outcome,[4],inactive
OC(CN1CCN(c2cccc(Cl)c2)CC1)C(c1ccccc1)c1ccccc1 (stereo not given),Potency,[1],1.58 µM (active)
O=c1c(O)c(-c2cc(O)c(O)c(O)c2)oc2cc(O)cc(O)c12,Potency,[1],inactive
CC1(C)NC(=O)N(c2ccc([N+](=O)[O-])c(C(F)(F)F)c2)C1=O,outcome,[8],inactive
same,outcome,[9],inactive
same,max response,[2],13.6%
same,outcome,[3],inactive
same,outcome,[4],inactive
same,max response,[5],-4.34%
same,Potency,[1],inactive
same,Potency,[7],inactive
same,Potency,[10],inactive
Cc1cccc(C#Cc2ccccc2)n1,Potency,[1],inactive
c1ccc2[nH]c(-c3cscn3)nc2c1,outcome,[8],inactive
same,outcome,[9],inactive
same,max response,[2],8.2% and -19.9%
same,outcome,[3],inactive
same,outcome,[4],inactive
same,max response,[5],-4.89% and -3.75%
same,activity change % (negative = inhibition),[6],-27.5% (inactive)
same,Potency,[1],inactive
same,Potency,[10],inactive
